Key:
Experiment in all cases: log2 ratio of Biotin-Ahx-Ub-VS probe labelling (fragment/DMSO); higher = less target engagement (more negative = stronger competition), active = hit call of the paper (q ≤ 0.05, log2 ratio ≤ -1)
Conditions in all cases: compound concentration: 200 uM; treatment time: 3 h
USP42 = target: T1, USP42 (UniProt Q9H9J4)
T1 sequence (whole entry): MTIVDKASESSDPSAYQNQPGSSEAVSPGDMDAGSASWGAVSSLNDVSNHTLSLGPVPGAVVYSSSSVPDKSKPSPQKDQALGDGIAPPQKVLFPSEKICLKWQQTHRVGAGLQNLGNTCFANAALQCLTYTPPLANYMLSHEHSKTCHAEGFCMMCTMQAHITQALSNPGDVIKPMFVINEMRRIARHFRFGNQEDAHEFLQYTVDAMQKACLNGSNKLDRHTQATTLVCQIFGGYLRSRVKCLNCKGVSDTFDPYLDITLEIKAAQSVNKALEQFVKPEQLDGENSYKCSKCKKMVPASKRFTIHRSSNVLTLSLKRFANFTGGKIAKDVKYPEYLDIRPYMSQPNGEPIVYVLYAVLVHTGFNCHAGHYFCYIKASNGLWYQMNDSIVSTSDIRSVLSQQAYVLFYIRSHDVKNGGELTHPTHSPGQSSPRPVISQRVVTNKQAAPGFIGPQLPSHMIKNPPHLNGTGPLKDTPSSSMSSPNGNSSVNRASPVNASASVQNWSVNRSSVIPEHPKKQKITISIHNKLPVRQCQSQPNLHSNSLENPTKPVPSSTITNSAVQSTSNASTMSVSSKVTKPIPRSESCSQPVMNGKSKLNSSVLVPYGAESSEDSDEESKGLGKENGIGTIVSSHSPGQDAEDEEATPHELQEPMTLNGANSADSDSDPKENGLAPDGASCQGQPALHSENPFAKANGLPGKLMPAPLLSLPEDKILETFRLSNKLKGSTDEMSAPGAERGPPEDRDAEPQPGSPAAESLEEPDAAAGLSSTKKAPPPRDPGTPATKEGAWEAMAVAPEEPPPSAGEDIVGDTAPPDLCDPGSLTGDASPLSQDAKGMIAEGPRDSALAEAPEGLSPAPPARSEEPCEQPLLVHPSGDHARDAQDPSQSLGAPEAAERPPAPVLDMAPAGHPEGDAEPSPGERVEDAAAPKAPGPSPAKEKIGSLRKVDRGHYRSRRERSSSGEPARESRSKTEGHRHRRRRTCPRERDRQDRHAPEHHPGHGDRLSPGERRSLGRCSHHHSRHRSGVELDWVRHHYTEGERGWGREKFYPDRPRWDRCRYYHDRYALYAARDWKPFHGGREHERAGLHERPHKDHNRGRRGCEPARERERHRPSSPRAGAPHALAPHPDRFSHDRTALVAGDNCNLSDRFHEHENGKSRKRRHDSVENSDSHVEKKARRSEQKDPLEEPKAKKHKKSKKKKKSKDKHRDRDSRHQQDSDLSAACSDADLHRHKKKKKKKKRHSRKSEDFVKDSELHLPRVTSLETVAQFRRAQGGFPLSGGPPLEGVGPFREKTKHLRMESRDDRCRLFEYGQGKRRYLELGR
Procedure, shortened: (§1)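 Triplicate samples of HEK293T lysate, 495 µg each, received fragment at 200 µM or vehicle for 3 h, followed by Biotin-Ahx-Ub-VS (0.5 µM final) for 1 h. After NeutrAvidin enrichment of labelled DUBs and LysC/trypsin digestion, peptides were run by diaPASEF LC-MS/MS. The values are average log2 fragment/vehicle ratios from global-median-normalised Spectronaut label-free quantities, tested by unpaired t-test on proteins having ≥2 unique peptides.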

USP46 = USP46 (UniProt P62068)
Sequence of USP46 (P62068 whole entry): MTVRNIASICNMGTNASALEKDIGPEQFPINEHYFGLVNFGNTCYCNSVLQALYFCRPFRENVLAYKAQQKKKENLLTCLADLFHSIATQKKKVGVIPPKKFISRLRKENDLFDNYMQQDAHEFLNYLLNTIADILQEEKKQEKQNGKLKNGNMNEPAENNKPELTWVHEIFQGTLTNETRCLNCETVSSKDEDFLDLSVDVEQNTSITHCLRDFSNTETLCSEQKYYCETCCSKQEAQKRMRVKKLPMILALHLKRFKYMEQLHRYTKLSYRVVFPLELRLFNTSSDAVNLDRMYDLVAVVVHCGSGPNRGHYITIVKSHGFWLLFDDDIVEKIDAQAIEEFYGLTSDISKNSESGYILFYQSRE
Procedure, shortened: as §1

USP47 = target: T2, USP47 (UniProt Q96K76)
T2 sequence (whole entry): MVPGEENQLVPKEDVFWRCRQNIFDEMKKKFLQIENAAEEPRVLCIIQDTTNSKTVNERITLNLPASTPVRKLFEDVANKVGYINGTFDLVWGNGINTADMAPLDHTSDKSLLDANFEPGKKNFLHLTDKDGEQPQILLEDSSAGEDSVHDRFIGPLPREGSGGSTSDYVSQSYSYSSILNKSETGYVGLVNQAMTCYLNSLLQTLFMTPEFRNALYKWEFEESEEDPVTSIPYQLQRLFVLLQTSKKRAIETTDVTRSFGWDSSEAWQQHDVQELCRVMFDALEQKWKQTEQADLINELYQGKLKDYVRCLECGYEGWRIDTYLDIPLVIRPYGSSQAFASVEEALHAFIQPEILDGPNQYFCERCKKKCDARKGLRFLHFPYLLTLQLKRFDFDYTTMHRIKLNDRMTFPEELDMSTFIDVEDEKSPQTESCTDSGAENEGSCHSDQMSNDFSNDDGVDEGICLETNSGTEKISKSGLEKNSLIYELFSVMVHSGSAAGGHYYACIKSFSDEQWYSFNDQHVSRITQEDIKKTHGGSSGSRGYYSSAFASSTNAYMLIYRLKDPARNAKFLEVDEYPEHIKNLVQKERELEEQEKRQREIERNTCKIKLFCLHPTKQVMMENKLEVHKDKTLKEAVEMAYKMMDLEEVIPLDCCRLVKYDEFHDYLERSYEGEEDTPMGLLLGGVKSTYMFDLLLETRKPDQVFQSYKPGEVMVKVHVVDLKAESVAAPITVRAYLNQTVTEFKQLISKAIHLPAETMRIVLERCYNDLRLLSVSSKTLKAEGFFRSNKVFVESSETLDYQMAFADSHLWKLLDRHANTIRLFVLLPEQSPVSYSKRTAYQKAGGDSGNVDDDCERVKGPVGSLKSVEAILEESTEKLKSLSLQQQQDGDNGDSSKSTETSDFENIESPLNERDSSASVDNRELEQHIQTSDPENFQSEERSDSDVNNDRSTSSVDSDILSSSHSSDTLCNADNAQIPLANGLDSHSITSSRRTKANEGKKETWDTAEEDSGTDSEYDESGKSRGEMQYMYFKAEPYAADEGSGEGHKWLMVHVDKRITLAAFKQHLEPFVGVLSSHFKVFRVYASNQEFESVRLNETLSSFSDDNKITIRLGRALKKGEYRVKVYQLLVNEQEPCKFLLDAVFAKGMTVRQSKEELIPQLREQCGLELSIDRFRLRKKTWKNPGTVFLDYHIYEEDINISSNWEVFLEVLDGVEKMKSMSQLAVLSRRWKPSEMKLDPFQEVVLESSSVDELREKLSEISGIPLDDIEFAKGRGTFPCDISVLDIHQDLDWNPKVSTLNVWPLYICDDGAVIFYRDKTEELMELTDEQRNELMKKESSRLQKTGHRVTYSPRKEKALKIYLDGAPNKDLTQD
Procedure, shortened: as §1

USP48 = target: T3, USP48 (UniProt Q86UV5)
T3 sequence (whole entry): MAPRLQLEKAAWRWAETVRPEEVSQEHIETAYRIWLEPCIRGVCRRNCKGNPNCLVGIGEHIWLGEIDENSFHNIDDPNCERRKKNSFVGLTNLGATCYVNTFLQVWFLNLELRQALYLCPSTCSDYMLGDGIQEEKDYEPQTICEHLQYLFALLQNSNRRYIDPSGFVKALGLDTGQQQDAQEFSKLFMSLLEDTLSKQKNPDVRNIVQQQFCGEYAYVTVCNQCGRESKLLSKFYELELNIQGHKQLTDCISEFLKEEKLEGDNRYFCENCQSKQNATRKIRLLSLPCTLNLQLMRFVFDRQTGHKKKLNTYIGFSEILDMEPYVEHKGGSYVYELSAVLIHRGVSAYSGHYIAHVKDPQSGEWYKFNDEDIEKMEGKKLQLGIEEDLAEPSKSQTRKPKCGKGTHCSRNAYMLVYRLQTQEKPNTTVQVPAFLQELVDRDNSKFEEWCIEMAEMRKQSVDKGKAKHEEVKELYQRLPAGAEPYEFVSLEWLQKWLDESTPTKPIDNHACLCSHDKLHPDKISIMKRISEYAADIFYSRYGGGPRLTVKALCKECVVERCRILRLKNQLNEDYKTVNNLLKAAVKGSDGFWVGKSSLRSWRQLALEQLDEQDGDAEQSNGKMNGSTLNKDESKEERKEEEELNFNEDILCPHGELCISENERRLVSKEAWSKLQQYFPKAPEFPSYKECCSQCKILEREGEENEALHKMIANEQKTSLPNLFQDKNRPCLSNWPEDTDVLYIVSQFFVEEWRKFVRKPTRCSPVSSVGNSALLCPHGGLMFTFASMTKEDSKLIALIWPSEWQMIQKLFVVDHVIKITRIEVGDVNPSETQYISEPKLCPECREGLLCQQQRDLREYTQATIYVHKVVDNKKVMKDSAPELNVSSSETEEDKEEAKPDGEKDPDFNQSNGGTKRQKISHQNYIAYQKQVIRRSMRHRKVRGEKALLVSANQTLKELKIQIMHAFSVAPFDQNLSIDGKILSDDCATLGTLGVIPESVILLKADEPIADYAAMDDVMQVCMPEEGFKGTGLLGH
Procedure, shortened: as §1

USP5 = target: T4, USP5 (UniProt P45974)
T4 sequence (whole entry): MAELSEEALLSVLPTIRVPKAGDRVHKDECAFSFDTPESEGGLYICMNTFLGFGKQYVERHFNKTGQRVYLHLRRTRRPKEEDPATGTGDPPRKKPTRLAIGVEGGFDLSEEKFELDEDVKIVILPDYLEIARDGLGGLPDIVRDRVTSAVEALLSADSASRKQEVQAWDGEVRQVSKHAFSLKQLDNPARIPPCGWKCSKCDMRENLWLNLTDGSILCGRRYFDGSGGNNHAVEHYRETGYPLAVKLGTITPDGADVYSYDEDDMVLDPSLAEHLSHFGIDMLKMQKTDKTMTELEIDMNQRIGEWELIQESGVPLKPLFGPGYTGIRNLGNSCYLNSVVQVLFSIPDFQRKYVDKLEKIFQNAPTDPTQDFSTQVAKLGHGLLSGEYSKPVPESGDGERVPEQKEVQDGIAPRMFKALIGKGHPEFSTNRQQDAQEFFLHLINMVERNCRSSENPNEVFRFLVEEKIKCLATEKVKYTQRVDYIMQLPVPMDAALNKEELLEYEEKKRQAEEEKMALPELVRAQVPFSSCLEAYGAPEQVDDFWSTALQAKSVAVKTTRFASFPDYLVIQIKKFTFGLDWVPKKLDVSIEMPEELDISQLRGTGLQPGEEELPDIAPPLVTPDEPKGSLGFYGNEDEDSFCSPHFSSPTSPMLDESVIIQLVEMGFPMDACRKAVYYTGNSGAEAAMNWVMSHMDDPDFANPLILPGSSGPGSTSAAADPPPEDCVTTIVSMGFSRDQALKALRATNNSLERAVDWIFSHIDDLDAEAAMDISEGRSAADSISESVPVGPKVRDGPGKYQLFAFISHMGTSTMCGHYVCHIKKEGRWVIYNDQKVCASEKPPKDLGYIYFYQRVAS
Procedure, shortened: as §1

USP54 = USP54 (UniProt Q70EL1)
Sequence of USP54 (Q70EL1 whole entry): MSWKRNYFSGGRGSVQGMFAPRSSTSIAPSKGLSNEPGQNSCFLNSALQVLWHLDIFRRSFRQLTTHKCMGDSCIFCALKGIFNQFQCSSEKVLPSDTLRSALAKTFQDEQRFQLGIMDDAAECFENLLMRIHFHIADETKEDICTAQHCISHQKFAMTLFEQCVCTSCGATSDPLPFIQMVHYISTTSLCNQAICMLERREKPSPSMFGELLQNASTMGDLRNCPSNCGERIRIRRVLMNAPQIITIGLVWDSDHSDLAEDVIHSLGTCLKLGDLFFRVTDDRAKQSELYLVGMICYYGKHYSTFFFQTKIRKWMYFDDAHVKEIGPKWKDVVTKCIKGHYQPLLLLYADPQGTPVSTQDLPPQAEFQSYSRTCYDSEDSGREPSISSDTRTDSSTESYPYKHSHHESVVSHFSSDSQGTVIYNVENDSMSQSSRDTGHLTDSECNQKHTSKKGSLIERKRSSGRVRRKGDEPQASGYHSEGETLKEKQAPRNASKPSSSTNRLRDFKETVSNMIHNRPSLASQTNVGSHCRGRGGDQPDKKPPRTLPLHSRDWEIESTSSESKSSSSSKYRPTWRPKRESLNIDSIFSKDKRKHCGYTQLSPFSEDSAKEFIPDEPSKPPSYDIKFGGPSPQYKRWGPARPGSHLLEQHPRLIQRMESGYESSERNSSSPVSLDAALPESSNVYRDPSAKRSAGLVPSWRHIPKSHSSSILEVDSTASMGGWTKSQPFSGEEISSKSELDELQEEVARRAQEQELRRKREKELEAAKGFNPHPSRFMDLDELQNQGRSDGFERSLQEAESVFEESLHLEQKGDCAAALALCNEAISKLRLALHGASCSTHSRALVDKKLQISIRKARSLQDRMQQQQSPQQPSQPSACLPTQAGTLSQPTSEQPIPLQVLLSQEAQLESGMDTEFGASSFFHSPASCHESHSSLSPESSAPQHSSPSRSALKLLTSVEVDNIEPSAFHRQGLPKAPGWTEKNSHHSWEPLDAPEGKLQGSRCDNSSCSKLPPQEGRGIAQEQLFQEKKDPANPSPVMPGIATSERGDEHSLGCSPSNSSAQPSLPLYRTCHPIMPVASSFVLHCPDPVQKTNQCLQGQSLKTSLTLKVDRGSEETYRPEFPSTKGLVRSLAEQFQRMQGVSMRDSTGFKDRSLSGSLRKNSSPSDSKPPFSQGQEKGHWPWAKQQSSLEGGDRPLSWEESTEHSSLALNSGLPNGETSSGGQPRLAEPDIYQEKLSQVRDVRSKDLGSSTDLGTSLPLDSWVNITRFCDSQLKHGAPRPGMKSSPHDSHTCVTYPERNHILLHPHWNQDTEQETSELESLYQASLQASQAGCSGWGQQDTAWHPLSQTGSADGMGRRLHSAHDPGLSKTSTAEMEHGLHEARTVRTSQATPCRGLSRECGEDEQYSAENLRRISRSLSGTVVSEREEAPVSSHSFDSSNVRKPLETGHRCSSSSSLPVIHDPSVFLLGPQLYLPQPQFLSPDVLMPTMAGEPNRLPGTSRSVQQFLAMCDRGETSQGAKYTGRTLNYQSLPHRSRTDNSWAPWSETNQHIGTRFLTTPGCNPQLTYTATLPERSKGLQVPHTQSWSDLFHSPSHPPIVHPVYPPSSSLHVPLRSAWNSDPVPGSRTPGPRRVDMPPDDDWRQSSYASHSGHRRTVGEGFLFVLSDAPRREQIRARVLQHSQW
Procedure, shortened: as §1

USP7 = USP7 (UniProt Q93009)
Sequence of USP7 (Q93009 whole entry, looked up): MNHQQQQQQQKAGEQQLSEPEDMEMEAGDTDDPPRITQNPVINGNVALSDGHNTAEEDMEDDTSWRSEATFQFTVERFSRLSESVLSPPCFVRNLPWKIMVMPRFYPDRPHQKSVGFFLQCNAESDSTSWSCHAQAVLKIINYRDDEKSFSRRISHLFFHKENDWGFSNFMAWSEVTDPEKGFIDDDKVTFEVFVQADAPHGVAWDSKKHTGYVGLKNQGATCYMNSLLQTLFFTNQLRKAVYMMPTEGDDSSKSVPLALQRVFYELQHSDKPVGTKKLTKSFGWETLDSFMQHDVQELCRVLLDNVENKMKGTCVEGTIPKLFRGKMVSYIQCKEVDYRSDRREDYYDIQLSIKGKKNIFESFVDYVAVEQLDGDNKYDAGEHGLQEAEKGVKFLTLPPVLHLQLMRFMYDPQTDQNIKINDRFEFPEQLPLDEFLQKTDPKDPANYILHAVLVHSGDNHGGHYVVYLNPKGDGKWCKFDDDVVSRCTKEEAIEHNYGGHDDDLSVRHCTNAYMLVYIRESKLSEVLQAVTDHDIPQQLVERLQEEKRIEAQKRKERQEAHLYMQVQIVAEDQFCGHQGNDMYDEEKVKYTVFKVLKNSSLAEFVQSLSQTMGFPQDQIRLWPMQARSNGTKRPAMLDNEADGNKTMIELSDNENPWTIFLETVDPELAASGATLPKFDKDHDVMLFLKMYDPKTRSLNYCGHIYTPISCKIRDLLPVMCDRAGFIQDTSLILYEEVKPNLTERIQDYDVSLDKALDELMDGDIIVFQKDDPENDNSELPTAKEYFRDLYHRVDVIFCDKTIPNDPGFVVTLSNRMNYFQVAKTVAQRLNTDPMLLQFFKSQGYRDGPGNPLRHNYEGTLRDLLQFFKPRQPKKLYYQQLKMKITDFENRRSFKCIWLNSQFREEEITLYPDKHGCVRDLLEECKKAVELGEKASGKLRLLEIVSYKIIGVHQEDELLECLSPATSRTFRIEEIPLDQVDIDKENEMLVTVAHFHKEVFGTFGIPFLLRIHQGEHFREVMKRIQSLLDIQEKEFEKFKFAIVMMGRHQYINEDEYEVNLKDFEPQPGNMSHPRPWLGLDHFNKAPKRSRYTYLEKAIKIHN
Procedure, shortened: as §1

USP8 = target: T5, USP8 (UniProt P40818)
T5 sequence (whole entry): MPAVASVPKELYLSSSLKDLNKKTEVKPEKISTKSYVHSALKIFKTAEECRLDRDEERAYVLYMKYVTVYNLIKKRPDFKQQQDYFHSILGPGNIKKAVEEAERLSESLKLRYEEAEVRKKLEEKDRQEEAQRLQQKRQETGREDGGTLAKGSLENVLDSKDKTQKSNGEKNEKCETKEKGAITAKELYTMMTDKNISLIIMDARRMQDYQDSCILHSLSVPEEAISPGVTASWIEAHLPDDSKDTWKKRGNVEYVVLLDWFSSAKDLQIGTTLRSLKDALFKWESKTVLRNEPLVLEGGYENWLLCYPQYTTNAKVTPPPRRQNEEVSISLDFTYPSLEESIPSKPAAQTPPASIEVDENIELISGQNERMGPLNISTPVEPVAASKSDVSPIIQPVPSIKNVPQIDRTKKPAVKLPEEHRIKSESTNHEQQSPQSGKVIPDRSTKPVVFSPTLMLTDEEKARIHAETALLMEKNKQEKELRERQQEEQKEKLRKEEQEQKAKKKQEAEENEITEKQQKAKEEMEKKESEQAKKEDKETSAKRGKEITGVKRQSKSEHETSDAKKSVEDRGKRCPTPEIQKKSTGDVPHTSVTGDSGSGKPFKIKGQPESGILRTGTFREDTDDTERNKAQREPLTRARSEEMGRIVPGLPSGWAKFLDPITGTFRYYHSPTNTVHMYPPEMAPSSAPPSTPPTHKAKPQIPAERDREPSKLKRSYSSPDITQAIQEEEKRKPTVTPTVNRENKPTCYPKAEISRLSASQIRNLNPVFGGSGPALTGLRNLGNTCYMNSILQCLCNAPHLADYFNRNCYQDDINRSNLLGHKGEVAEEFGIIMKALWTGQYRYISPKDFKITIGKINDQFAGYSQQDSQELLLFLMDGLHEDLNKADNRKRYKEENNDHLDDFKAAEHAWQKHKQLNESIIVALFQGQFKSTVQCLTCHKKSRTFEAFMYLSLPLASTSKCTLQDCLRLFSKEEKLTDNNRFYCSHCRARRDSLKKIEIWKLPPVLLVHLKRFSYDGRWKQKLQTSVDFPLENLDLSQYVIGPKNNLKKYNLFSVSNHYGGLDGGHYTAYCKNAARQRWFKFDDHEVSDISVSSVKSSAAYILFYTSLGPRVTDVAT
Procedure, shortened: as §1

USP9X = USP9X (UniProt Q93008)
Procedure, shortened: as §1

UniProt O00487 = target: UniProt O00487
Sequence of UniProt O00487 (O00487 whole entry): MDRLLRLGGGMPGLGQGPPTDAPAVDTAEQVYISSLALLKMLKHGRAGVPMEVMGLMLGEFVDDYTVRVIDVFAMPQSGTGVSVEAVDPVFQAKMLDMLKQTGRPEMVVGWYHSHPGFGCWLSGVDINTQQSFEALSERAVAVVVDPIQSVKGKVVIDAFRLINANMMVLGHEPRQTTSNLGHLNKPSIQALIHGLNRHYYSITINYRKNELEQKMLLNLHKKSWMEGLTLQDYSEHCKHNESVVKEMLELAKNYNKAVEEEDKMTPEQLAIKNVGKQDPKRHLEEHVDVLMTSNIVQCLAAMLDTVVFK
Procedure, shortened: as §1

Measured: log2 ratio of Biotin-Ahx-Ub-VS probe labelling

CN(Cc1nc2ccccc2[nH]1)C(=O)CCl.Cl
inactive: USP42 0.698 | USP46 -0.254 | USP47 -0.178 | USP5 0.118 | USP54 -0.517 | USP8 -0.0998 | USP9X -0.057 | UniProt O00487 -0.00224
active: USP48 -1.14 | USP7 -1.36
